The text below walks through data of article PMC4336329 (PLoS ONE, 2015).

The campaign covered roughly 310,000 compounds. About 14,000 (4.5%) showed an effect of 50% or more. Effects have a minus sign here. For the sample, strong results were picked, then their nearest neighbours and some compounds at random.
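Note: peak tail current of the secondary pulse compared with the same well before compound.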

Chain of human ether-à-go-go-related gene (hERG) potassium channel (Q12809 whole entry, looked up): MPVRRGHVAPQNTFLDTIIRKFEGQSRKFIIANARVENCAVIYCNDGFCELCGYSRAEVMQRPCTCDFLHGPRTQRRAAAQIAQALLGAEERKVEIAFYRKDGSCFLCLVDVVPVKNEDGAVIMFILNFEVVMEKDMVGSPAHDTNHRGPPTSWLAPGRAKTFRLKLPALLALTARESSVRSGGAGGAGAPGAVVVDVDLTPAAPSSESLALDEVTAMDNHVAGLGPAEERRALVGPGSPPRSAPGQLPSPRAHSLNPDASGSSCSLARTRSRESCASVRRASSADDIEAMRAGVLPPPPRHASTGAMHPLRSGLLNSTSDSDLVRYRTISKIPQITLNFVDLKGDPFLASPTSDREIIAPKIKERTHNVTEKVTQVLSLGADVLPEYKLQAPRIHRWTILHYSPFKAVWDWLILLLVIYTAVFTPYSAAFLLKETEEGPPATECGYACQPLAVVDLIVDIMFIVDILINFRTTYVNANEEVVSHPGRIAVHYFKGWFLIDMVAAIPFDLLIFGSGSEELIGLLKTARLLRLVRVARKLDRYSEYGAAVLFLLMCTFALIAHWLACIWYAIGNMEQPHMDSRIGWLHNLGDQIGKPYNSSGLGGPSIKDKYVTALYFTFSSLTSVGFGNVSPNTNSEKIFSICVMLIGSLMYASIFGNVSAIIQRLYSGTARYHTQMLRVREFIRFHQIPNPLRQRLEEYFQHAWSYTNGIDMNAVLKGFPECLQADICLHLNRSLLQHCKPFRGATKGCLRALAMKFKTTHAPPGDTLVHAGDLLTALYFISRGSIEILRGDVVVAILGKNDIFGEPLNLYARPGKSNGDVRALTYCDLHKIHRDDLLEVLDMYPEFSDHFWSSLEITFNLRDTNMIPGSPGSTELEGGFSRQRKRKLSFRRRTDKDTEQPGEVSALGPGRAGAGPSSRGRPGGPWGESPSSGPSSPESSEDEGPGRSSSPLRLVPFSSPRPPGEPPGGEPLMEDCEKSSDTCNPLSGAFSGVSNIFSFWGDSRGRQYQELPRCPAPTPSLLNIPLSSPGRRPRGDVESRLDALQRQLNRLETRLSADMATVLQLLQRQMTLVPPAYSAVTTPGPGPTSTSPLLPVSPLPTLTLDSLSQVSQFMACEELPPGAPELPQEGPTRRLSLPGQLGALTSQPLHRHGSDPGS

The assay addresses human ether-à-go-go-related gene (hERG) potassium channel (human, UniProt Q12809). Description: primary screen, population patch clamp on CHO cells stably expressing hERG; higher = less effect of the substance.
Regarding `CCCOC(=O)c1ccc(NS(=O)(=O)c2cccs2)cc1`, the “hERG current change (%, negative = inhibition) at 10uM” value is given as -6.88%.
`CC1CCN(CCc2nc3cc(NC(=O)COc4ccc([N+](=O)[O-])cc4)ccc3n2C)CC1`: the “hERG current change (%, negative = inhibition) at 10uM” value was -68.4%.
With `O=C(c1ccc(Cl)c(S(=O)(=O)N2CCCC2)c1)N1CCN(c2ccccc2F)CC1`, the “hERG current change (%, negative = inhibition) at 10uM” value was determined as -20.6%.
Regarding `CCOc1cc(C2NN=C(c3ccc(C)cc3)S2)ccc1O` (stereo not drawn), the “hERG current change (%, negative = inhibition) at 10uM” value stood at 9.67%.
Consider `COC(=O)c1[nH]c2c(c1C)C(=O)CC(c1ccc(OC)cc1)C2` (stereo not drawn), for which the “hERG current change (%, negative = inhibition) at 10uM” value was 11%.
As for `CCN(CC)CCNc1ncnc2c1sc1nc(N3CCCC3)c3c(c12)CC(C)(C)OC3`, the figure is -65.5%; as for `CCC(=O)N(C)CCc1cc2c(c(OC)c1/C=N/Nc1ccc(C(=O)O)cc1)OCO2`, -1.63%; as for `COc1ccc(C[C@H]2CN3C(=NC[C@H]3C)N2CCNC(=O)c2ccc(C)c(Br)c2)cc1`, -72%.
Under `Oc1ccc(/C=N/N=C(c2ccccc2)c2ccccc2)c(O)c1O` stands 8.49%; under `O=C(NCCNC(=O)c1ccccn1)c1cccc(F)c1`, 23.7%; under `COc1cc(OC)cc(C(=O)N(Cc2cc3cc(C)ccc3[nH]c2=O)C(C)C)c1`, -7.49%.
On to `Cn1cnnc1SCC(=O)NN(c1ccccc1)c1ccccc1`, for which the “hERG current change (%, negative = inhibition) at 10uM” value is 28.6%.
Under `O=C(Nc1nc(-c2ccc3c(c2)OCO3)cs1)C1COc2ccccc2O1` (stereo not drawn) stands 13.1%.
As for `CC(C)Oc1ccc(C(=O)O)cc1`, the figure is 16.5%.
As for `Cc1oc2ccc(O)c(CN3CCOCC3)c2c1C(=O)c1ccc(Cl)cc1`, the figure is -41%; as for `CN(C)c1cc(NC(=O)CNC(C)(C)CC(C)(C)C)c2ccccc2n1.O=C(O)C(=O)O`, -69.9%.
For the molecule `COc1ccc(C(=O)COC(=O)CN2C(=O)NC(C)(C)C2=O)cc1OC`, the “hERG current change (%, negative = inhibition) at 10uM” value is recorded as -1.87%.
As for `Cc1cc(NC(=O)CSc2[nH]c(=O)cc(C(F)(F)F)c2C#N)no1`, the figure is -2.45%; as for `COCCNC(=O)c1ccc(CSCc2cccc(Cl)c2)o1`, -7.69%; as for `C=CCc1cccc(C=Nc2ccc(Br)cc2)c1O`, -4.96%.
With `Br.COc1ccccc1NS(=O)(=O)c1cc(N2Cc3ccccc3C2=N)ccc1N1CCOCC1`, the “hERG current change (%, negative = inhibition) at 10uM” value is recorded as -73.3%.
Under `COc1ccccc1N1CCN(C(=O)CSc2nc3ccccc3c(=O)n2CC2CCCO2)CC1` (stereo not drawn) stands -67.6%; under `Cc1ccc(S(=O)(=O)NCCCn2ccnc2)cc1C(=O)NC(C)C`, -1.56%; under `COc1ccccc1CNC(=O)C1CC2Cn3c(nc4cc(C)c(C)cc43)C2N1C` (stereo not drawn), -27%.
Under `O=C(CSCc1cccc(CSCC(=O)Nc2ccc3ccccc3c2)n1)Nc1ccc2ccccc2c1` stands 9.54%.
Under `Cc1ccc(/C=N/N2CCN(Cc3cccc4ccccc34)CC2)s1` stands -3.05%; under `Cl.OC(COCc1ccccc1)CN1CCN(c2ccccc2F)CC1` (stereo not drawn), -45.9%.
On to `COc1ccc(Cl)cc1C(=O)N1CCC2(CC1)CC(=O)c1ccccc1O2`, for which the “hERG current change (%, negative = inhibition) at 10uM” value is listed as -80.5%.
As for `COc1ccc(OCC(=O)Nc2ccccc2C(=O)NC2CC2)cc1`, the figure is -13.4%; as for `O=C(NC1CCN(Cc2ccccc2)CC1)c1ccccc1`, -33.3%; as for `COc1ccc2c(c1)CC/C2=N\NC(=O)c1ccccc1`, -3.69%.
Under `CCOc1ccc(S(=O)(=O)N2CCN(CC)CC2)cc1NC(=O)c1ccccc1F` stands -16.6%; under `O=C(NNC(=O)C1CCN(C(=O)Nc2ccccc2)CC1)c1ccc([N+](=O)[O-])cc1`, 2.62%.
Turning to `O=C(c1cccs1)N1CCN(C2CCN(Cc3ccccc3)CC2)CC1`, the “hERG current change (%, negative = inhibition) at 10uM” value is -64.3%.
Under `CCOC(=O)c1ccc(NC2c3ccccc3C(=O)N2c2ccccn2)cc1` (stereo not drawn) stands 9.93%; under `Cc1[nH]n(-c2ccc([N+](=O)[O-])cc2)c(=O)c1C=NCCN1CCN(C(=O)c2ccccc2)CC1`, -71.6%; under `CC(C)c1ccccc1OCCCN1CCCC1.O=C(O)C(=O)O`, -33.1%.
As for `Cc1nn(-c2ccc(Cl)cc2)c2[nH]c(=O)c(CNCc3ccc4c(c3)OCO4)cc12`, the figure is -70%.
Under `CCCCCCNC(=O)CCc1nc2cccnc2n1Cc1ccc(OC)cc1` stands -63.6%; under `Clc1ccc(-n2nnnc2-c2ccccc2)cc1`, -0.933%.
On to `COC(=O)C1=C(C)N(c2ccc(Br)cc2)C(=O)/C1=C\c1ccco1`, for which the “hERG current change (%, negative = inhibition) at 10uM” value was 2.22%.
For the molecule `Cc1ccsc1C1C(C#N)=C(N)Oc2n[nH]c(C)c21` (stereo not drawn), the “hERG current change (%, negative = inhibition) at 10uM” value is recorded as 18.7%.
As for `Cc1ccc(S(=O)(=O)NC23CC4CC(CC(C4)C2)C3)cc1`, the figure is 3.97%; as for `Cc1cc(C)n(-c2c(F)c(F)c(COC(=O)c3ccccc3)c(F)c2F)n1`, 5.11%.
Under `CSCCC(NC(=O)c1ccc(Cl)cc1Cl)C(=O)NCc1ccccn1` (stereo not drawn) stands -8.59%; under `Cl.O=C(c1ccco1)N(CCCN1CCOCC1)c1nc(-c2ccc(F)cc2)cs1`, -29.4%.
Under `COc1ccccc1NC(=O)CCC(=O)O` stands 23.4%.
In the case of `CCn1c(CSc2ncn[nH]2)nc2cc(C(=O)O)ccc21`, the “hERG current change (%, negative = inhibition) at 10uM” value is given as -4.97%.
As for `COc1ccc(/C(C)=N/NC(=O)c2cc(-c3cccnc3)nc3ccccc23)cc1`, the figure is 10.6%.
In the case of `O=C(CC1C(=O)NCCN1CC(c1ccccc1)c1ccccc1)NCC1CCOCC1` (stereo not drawn), the “hERG current change (%, negative = inhibition) at 10uM” value was 6.24%.
As for `COc1ccc(CC(=O)Nc2cc(S(=O)(=O)N3CCOCC3)ccc2N2CCOCC2)cc1`, the figure is 0.344%.
As to `CC(=O)CCc1ccc(OCC(O)CNCCOc2ccc(C)cc2)cc1` (stereo not drawn), the “hERG current change (%, negative = inhibition) at 10uM” value is reported as -55.9%.
Under `CCCCN(CC)Cc1ccc(CNC(=O)Nc2ccccc2)o1` stands -9.65%; under `Cc1nc2cc(F)ccc2n1C1CCN(C(=O)c2ccc(F)cc2F)CC1`, -56.4%; under `O=C1c2cccc3c(Nc4ccccc4Cl)c([N+](=O)[O-])cc(c23)C(=O)N1CCO`, -22.8%.
As for `Cc1cccc(OCC(=O)N(Cc2ccccc2)c2c(N)n(Cc3ccccc3)c(=O)[nH]c2=O)c1`, the figure is -11.2%; as for `Cc1cc(/C=N/NC(=O)c2ccc(O)cc2)c(C)n1C1CC1`, 20.4%.
